Screening data (PubChem BioAssay)
Sampled rows, rich in hits. Any-hit rate of the full collection: about 6.7%.
C diff HTS – C. difficile growth inhibitors, primary screen, HTS. Clostridium difficile clinical isolate growth, OD600, 24 h; hits give low values. growth activity, negative = inhibition, % at 16 µg/mL (by protocol). 86,000 tested, 0.25% active;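 active means mean growth activity at or below -80% and every replicate also at or below -80%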;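 further: 0% = DMSO wells and -100% = levofloxacin 16 µg/mL wells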
Pf Dd2 growth – P. falciparum Dd2 growth inhibitors, primary screen, SYBR Green fluorescence, single dose replicates | activity change, % at 10 µM | 94,000 tested, 2.3% active | AID 1159554, 2015 | 72 h; hits give low values; in the data active means activity change below about -80%
Tcruzi prolif – T. cruzi intracellular proliferation inhibitors, primary screen, cell-based, beta-gal Tulahuen parasites, NIH3T3 host, luminescence; inhibition, % at 8.34 µM; 77,000 tested, 5.9% active; T. cruzi beta-gal in NIH3T3, GalScreen luminescence, 90 h;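 active means mean inhibition above about 93%, with at least 55% of replicates each passing it, limit read from the data, passing the limit was not always enough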
Active calls of the source: *; ! = not confirmed by another sample.

`COc1cccc(NC(=O)N(C)C[C@@H]2Oc3cc(-c4ccccc4F)ccc3S(=O)(=O)N([C@@H](C)CO)C[C@@H]2C)c1` gave C diff HTS 8.1, Pf Dd2 growth -60.4 and Tcruzi prolif 87.5.
`COc1ccc2c3c(n(C)c2c1)[C@H](CO)N(C(=O)C1CCOCC1)CC31CCN(C(=O)Nc2cccc(F)c2)CC1` gave C diff HTS 4.0 and Pf Dd2 growth -18.5.
`O=C(C[C@@H]1C[C@H]2c3cc(NC(=O)NC4CCCC4)ccc3O[C@H]2[C@@H](CO)O1)NCc1ccncc1` gave C diff HTS -0.1, Pf Dd2 growth 23.6 and Tcruzi prolif 32.1.
For O=C(Nc1ccc(F)cc1)N1CCCCN2[C@H](C1)[C@@H](c1ccc(-c3ccccc3F)cc1)[C@@H]2CO the results were C diff HTS 41.3, Pf Dd2 growth 27.4 and Tcruzi prolif 85.4.
`C[C@@H]1CN([C@H](C)CO)C(=O)Cc2cc(NS(C)(=O)=O)ccc2O[C@@H]1CN(C)CC1CCCCC1` gave C diff HTS -1.1, Pf Dd2 growth -30.4 and Tcruzi prolif 27.9.
Screening O=C(Nc1cccc(F)c1)N1CCCCN2[C@@H](CO)[C@@H](c3ccc(-c4ccccc4F)cc3)[C@@H]2C1 returned C diff HTS -97.5*, Pf Dd2 growth -50.0 and Tcruzi prolif 70.3.
Cc1ccc(S(=O)(=O)N(C)C[C@H]2OCc3ccccc3-c3c(n(C)c4ccccc34)C(=O)N([C@@H](C)CO)C[C@H]2C)cc1 was read as Pf Dd2 growth -86.5* and Tcruzi prolif 46.6.
C[C@H](NC(=O)C[C@@H]1CC[C@@H]2[C@H](COc3ccc(NC(=O)C4CCOCC4)cc3C(=O)N2C)O1)c1ccccc1 was read as C diff HTS 1.8, Pf Dd2 growth 1.0 and Tcruzi prolif 15.6.
CCCN(C)C[C@H]1Oc2cc(C#Cc3cccnc3)ccc2S(=O)(=O)N([C@@H](C)CO)C[C@H]1C was read as C diff HTS -7.6, Pf Dd2 growth -84.4* and Tcruzi prolif 14.9.
`O=C(c1ccc2c(c1)OCO2)N1C[C@@H]2N[C@H](C1)C2c1ccc(/C=C/c2ccccc2)cc1` (stereo partly specified) gave C diff HTS 47.3 and Pf Dd2 growth -89.5*!.
C[C@H](CO)N1C[C@H](C)[C@@H](CN(C)Cc2ccncc2)Oc2cc(-c3cccnc3)ccc2S1(=O)=O was read as C diff HTS 2.4, Pf Dd2 growth -16.2 and Tcruzi prolif 91.7.
Screening O=C(Nc1cccc(F)c1)N1CCCCN2[C@H](CO)[C@H](c3ccc(C#Cc4ccccc4)cc3)[C@@H]2C1 returned C diff HTS -14.0, Pf Dd2 growth -81.8* and Tcruzi prolif 67.8.
For CCCC(=O)Nc1ccc2c(c1)C(=O)N(C)C[C@@H](OC)[C@H](C)CN(C(=O)Cc1cccnc1)[C@H](C)CO2 the results were Pf Dd2 growth 24.4 and Tcruzi prolif 20.6.
Screening Cc1ccc(S(=O)(=O)N(C)C[C@@H]2OCCCC[C@@H](C)Oc3ccc(NC(=O)Nc4ccc(C(F)(F)F)cc4)cc3C(=O)N([C@H](C)CO)C[C@@H]2C)cc1 returned C diff HTS 16.6 and Pf Dd2 growth -81.7*.
C[C@@H]1CN([C@H](C)CO)C(=O)c2cccc(NC(=O)Nc3ccc(F)cc3)c2O[C@@H]1CN(C)Cc1ccc(C(=O)Nc2ccccc2N)cc1 was read as C diff HTS 27.7 and Pf Dd2 growth -89.2*.
`C[C@@H]1CN([C@H](C)CO)C(=O)c2cc(NS(C)(=O)=O)ccc2O[C@@H](C)CCCCO[C@@H]1CN(C)Cc1ccc(Cl)c(Cl)c1` gave C diff HTS -0.8, Pf Dd2 growth -88.0* and Tcruzi prolif 86.9.
For O=C(NCC[C@@H]1CC[C@@H](NS(=O)(=O)c2ccc(Cl)cc2)[C@H](CO)O1)c1ccccc1F the results were C diff HTS -5.2, Pf Dd2 growth -0.9 and Tcruzi prolif 21.4.
Screening O=C(c1ccc2c(c1)OCO2)N1CCCCN2[C@H](C1)[C@H](c1ccc(-c3ccccc3)cc1)[C@@H]2CO returned C diff HTS 27.6, Pf Dd2 growth -14.2 and Tcruzi prolif 57.5.
`N#Cc1cccc(-c2ccc(C3[C@@H]4CN(C(=O)Nc5ccccc5)C[C@H]3N4)cc2)c1` (stereo partly specified) gave C diff HTS 38.5 and Pf Dd2 growth -30.7.
`O=C(C[C@H]1C[C@H]2c3cc(NC(=O)Cc4ccncc4)ccc3O[C@H]2[C@H](CO)O1)NCc1ccccc1` gave Pf Dd2 growth -89.2* and Tcruzi prolif 6.3.
For O=S(=O)(c1ccc(F)cc1)N1C[C@@H]2N[C@H](C1)C2c1ccc(-c2ccc(F)cc2)cc1 (stereo partly specified) the results were C diff HTS 9.5 and Pf Dd2 growth -88.5*!.
Screening COc1ccc(S(=O)(=O)Nc2ccc3c(c2)C(=O)N(C)C[C@H](OC)[C@@H](C)CN[C@@H](C)CO3)cc1 returned C diff HTS 7.7, Pf Dd2 growth 10.2 and Tcruzi prolif -46.4.
